High-throughput results (PubChem)
Tgondii IFNg – inhibitors of Toxoplasma gondii growth with IFN-gamma; actives 3.8% (n = 69,000); Toxoplasma gondii growth in IFN-gamma-treated host cells; active compounds read low; activity change, negative = inhibition, % (no concentration beside the values); in the data active = activity change below about -70%, passing the limit was not always enough;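 note: host cells are HeLa cells infected with Toxoplasma gondii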
Each line names hits and unclear results; the compound was inactive in the other large screens. Many of the other results were omitted from the sample, so hits are more common in it than they were.

O=C(Oc1ccc(Cl)cc1)c1cscc1Sc1ccc(Cl)cc1	Tgondii IFNg -101
Cc1nc(=O)n(CC(=O)N2CCC(COc3ccc(Cl)cc3)CC2)c(C)c1C	none
CN1CCC2(CC1)CN(C(=O)COCC1CCCCO1)CCN2C (stereo not given)	none
Oc1ccc(OCc2ccccc2)cc1	none
NC(=O)[C@@H]1CC=CC[C@@H]1NC(=O)C1(Oc2ccc(Cl)cc2)CCNCC1	none
Cc1ccc(C(=O)Nc2ccc(-c3nc(Cn4cccn4)c(C)o3)cc2)cc1	none
CCCn1cc(CCNC(=O)c2cc3ccccc3[nH]2)c2cccnc21	Tgondii IFNg -83
Cc1ccc2c(c1)CCCN2C(=O)CN(C)Cc1snnc1C	none
COCC1(C(=O)N2CCCC(Cc3ccc(C(=O)O)cc3)C2)CCC1 (stereo not given)	none
Cc1ccc(C)c(NC(=O)c2ccc(-c3nc(CN4CCN(c5ccccc5)CC4)c(C)o3)cc2)c1	none
O=C(CSc1nc2ccccc2n1Cc1ccccc1)Nc1ccccn1	none
CCc1nc(C)cn1Cc1nc(-c2ccc3c(c2)OCO3)no1	none
CC(=O)c1c(C)nc(-c2ccc(C(F)(F)F)cc2)nc1SCc1ccccc1	Tgondii IFNg -78
CCCN(c1ccc(F)cc1)c1nc(C(=O)OCC)nc2ccccc12	none
Cc1occc1C(=O)N1CCOC2(CCCN(c3cnccn3)C2)C1 (stereo not given)	none
O=C(c1cn(-c2ccccc2)nn1)N1CCN(C(=O)C2CCCO2)CC1 (stereo not given)	none
CC(C)CCNC(=O)c1nc(-c2cccc(F)c2)n2c1CCCCC2	none
CO[C@H]1C(=O)[C@@]2(C)[C@H]([C@@H](OC(=O)c3ccccc3)[C@@]3(O)C[C@H](OC(=O)[C@H](O)[C@@H](NC(=O)OC(C)(C)C)c4ccccc4)C(C)=C1C3(C)C)[C@]1(OC(C)=O)CO[C@@H]1C[C@H]2OC	Tgondii IFNg -79
Cc1oc(C2CCN(C(=O)Cc3ccccc3Cl)CC2)nc1C(=O)N1CCOCC1	none
COCCN1CCO[C@H]2CN(S(=O)(=O)c3ccccc3)CC[C@@H]2C1	none
COc1ccc(CN2CCCC2)cc1Oc1ncc(C(F)(F)F)cc1Cl	none
CN(Cc1cccc(C(=O)Nc2cccc(F)c2F)c1)CC1CCCO1 (stereo not given)	none
Cn1cc(-c2nc3c(c(NC4CC4)n2)CN(S(=O)(=O)c2cccc(F)c2)CC3)cn1	Tgondii IFNg -74
CCC(CC)C(=O)Nc1cc(Cl)ccc1OC	none
CC(C)(C)C(=O)N1CCN(c2cccc(Cl)c2)CC1	none
Cc1ccc(CN2CC[C@@H]3OC[C@H](C(=O)N4CCCO4)C[C@H]3C2)o1	none
CC(C)N(Cc1nccn1C)C(=O)C1CCCCO1 (stereo not given)	none
COc1cc(-c2nc3ccccc3n2C)cc(OC)c1OC	none
CCCc1c(-c2ccccc2)ncn1CCCSC	none
Cc1cccc(-c2nnc(-c3nc(N4CCOCC4)c4ccccc4n3)o2)c1	none
C[C@H]1CN([C@@H](C)CO)C(=O)c2ccccc2-c2ccccc2CO[C@H]1CN(C)C(=O)NC1CCCCC1	none
Cc1ccsc1C(=O)N1CCc2ncnc(-c3cccnc3)c2CC1	none
CCOc1ccc(CNC(=O)C2=C(C)C(=O)OC23CCN(S(=O)(=O)CC)CC3)cc1	none
O=C(c1cccs1)N1CCC2(CCC(=O)N2Cc2ccccc2)CC1	none
O=C(O)c1ccc(OCc2ccccc2)cc1	none
CN1CCN(C2CCN(C(=O)Nc3cc(Oc4ccc(NC(=O)C5(C(=O)Nc6ccc(F)cc6)CC5)c(F)c4)ccn3)CC2)CC1	none
O=C(NCc1ccc(F)cc1F)c1cc(-c2cnc(-c3cccnc3)nc2)cn1CC1CC1	none
O=C(c1cscn1)N1CCc2ncnc(-c3ccc(F)cc3)c2CC1	none
CNC(=O)c1ccc(-c2nc(CN3CCN(S(C)(=O)=O)CC3)c(C)o2)cc1	none
O=C(COc1ccc(F)cc1)N1CCC2(CC1)Nc1ccc(Cl)cc1-n1cccc12	Tgondii IFNg -115
O=C(c1cc2cccnc2n(Cc2ccccc2F)c1=O)N1CCCC1	none
CC(=O)O[C@@]12CO[C@@H]1C[C@H](O)[C@@]1(C)C(=O)[C@H](O)C3=C(C)[C@@H](OC(=O)[C@H](O)[C@@H](NC(=O)OC(C)(C)C)c4ccccc4)C[C@@](O)([C@@H](OC(=O)c4ccccc4)C12)C3(C)C (stereo not given in full)	Tgondii IFNg -83
COCCOC(=O)C1=C(C)NC(C)=C(C(=O)OC(C)C)C1c1cccc([N+](=O)[O-])c1 (stereo not given)	none
Cc1cc(C(C)(C)C)oc1C(=O)N1CCC(C(=O)c2nccs2)CC1	none
Cc1ccc(CNC(=O)N2CCC(c3nc(C(=O)N(C)C)c(C)o3)CC2)cc1	none
CC(C)N1CCC2(CC1)CC(CC(N)=O)c1ccc(F)cc12 (stereo not given)	none
COc1ccc(C2Sc3ccccc3N=C3c4ccccc4CCC32)cc1 (stereo not given)	none
O=S(=O)(NC1CCOC2(CCN(Cc3ccccc3Cl)CC2)C1)C1CC1 (stereo not given)	none
O=c1cc(O)c2c(=O)n3c4c(cccc4c2o1)CCC3	none
C[C@@H]1CN([C@@H](C)CO)C(=O)CCCn2nncc2CO[C@H]1CN(C)C(=O)c1ccc(N2CCN(C)CC2)cc1	Tgondii IFNg -87
C[C@@H]1CN([C@@H](C)CO)C(=O)c2cc(NC(=O)Nc3ccc(C(F)(F)F)cc3)ccc2O[C@@H](C)CCCCO[C@@H]1CN(C)S(=O)(=O)c1ccc(Cl)cc1	none
CCc1ncnc2c1CCN(c1ncc(F)cn1)CC2	none
Cc1ccc(N2CCCC2=O)cc1S(=O)(=O)NCCc1c(C)noc1C	none
COC(=O)c1[nH]ncc1CN(C)Cc1csc(-c2ccccc2)n1	none
Cc1ccc(Nc2nc(C(=O)Nc3ccc(Cl)cc3)nc3ccccc23)cc1	none
Cc1cccc(N2C(=O)c3cccc4c(N5CCNCC5)ccc(c34)C2=O)c1	none
CSc1cccc(NC(=S)NCc2ccc(F)cc2)c1	none
CCn1ncc(C(=O)NCCC(=O)Nc2ccc(C)cc2)c1C	none
